# According to publication PMC8384837, “Expanding the binding specificity for RNA recognition by a PUF domain”:
# Experiments:
# Experiment in all cases: yeast three-hybrid, YBZ-1, SC-Leu-His + 0.5 mM 3-AT, 4 days
# Details in all cases: tags: N-Gal4 AD-HA kept; label: inside an RPR1-promoter hybrid RNA with tandem MS2 sites; ssRNA
# PUM1 PUF domain R5-TKR = PUM1 PUF domain R5-TKR (Homo sapiens, UniProt Q14671 828-1176, C1007T;R1008K;Q1011R)
# Summary of the method: (§1)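 A centromeric plasmid in strain YBZ-1 co-expressed Pumilio-1 PUF domain libraries, randomized at the three base-contacting residues of each repeat, with matching RNA elements; the strain carries a LexA–MS2 coat fusion and a HIS3 reporter. After four days on SC-Leu (input) or SC-Leu-His + 0.5 mM 3-AT (selection), the repeat regions were PCR-amplified and Illumina-sequenced. The interaction score is the log change in variant frequency from input to selection, using log2 and a pseudocount of 1 where absent.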
# PUM1 PUF domain R5-KAD = PUM1 PUF domain R5-KAD (Homo sapiens, UniProt Q14671 828-1176, C1007K;R1008A;Q1011D)
# Chain of PUM1 PUF domain R5-KAD (Q14671 828-1176 C1007K/R1008A/Q1011D): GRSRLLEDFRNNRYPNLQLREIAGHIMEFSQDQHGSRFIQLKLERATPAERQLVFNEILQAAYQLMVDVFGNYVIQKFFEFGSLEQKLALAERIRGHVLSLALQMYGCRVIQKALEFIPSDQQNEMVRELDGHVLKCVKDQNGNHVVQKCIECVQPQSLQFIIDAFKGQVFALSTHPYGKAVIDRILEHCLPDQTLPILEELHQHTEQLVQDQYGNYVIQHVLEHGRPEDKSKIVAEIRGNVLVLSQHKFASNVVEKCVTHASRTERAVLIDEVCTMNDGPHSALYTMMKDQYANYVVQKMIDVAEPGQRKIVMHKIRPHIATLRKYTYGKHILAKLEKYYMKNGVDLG
# Summary of the method: as §1
# PUM1 PUF domain R5-DLR = PUM1 PUF domain R5-DLR (Homo sapiens, UniProt Q14671 828-1176, C1007D;R1008L;Q1011R)
# Chain of PUM1 PUF domain R5-DLR (Q14671 828-1176 C1007D/R1008L/Q1011R): as the sequence (Q14671 828-1176 C1007K/R1008A/Q1011D) above, with K180D, A181L, D184R counted along it
# Summary of the method: as §1
# PUM1 PUF domain R3-GRV = PUM1 PUF domain R3-GRV (Homo sapiens, UniProt Q14671 828-1176, C935G;Q939V)
# Summary of the method: as §1
# PUM1 PUF domain R8-GWQ = PUM1 PUF domain R8-GWQ (Homo sapiens, UniProt Q14671 828-1176, N1122G;Y1123W)
# Summary of the method: as §1
# PUM1 PUF domain R4-SCS = PUM1 PUF domain R4-SCS (Homo sapiens, UniProt Q14671 828-1176, N971S;H972C;Q975S)
# Summary of the method: as §1
# PUM1 PUF domain R5-MRE = PUM1 PUF domain R5-MRE (Homo sapiens, UniProt Q14671 828-1176, C1007M;Q1011E)
# Summary of the method: as §1
# PUM1 PUF domain R3-ARP = PUM1 PUF domain R3-ARP (Homo sapiens, UniProt Q14671 828-1176, C935A;Q939P)
# Summary of the method: as §1
# PUM1 PUF domain R6-AFS = biological target: T1, PUM1 PUF domain R6-AFS (Homo sapiens, UniProt Q14671 828-1176, N1043A;Y1044F;Q1047S)
# T1 sequence: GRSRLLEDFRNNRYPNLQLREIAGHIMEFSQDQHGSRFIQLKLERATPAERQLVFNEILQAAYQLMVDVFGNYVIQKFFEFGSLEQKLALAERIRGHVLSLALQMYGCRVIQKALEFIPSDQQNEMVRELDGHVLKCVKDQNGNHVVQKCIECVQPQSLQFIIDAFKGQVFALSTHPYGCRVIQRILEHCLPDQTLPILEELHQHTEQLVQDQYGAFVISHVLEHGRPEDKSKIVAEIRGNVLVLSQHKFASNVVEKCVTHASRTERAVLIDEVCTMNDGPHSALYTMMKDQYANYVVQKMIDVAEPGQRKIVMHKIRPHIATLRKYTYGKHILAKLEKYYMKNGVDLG
# Summary of the method: as §1
# PUM1 PUF domain R4-TRQ = PUM1 PUF domain R4-TRQ (Homo sapiens, UniProt Q14671 828-1176, N971T;H972R)
# Summary of the method: as §1
# PUM1 PUF domain R4-EYD = PUM1 PUF domain R4-EYD (Homo sapiens, UniProt Q14671 828-1176, N971E;H972Y;Q975D)
# Summary of the method: as §1
# PUM1 PUF domain R3-PWF = PUM1 PUF domain R3-PWF (Homo sapiens, UniProt Q14671 828-1176, C935P;R936W;Q939F)
# Summary of the method: as §1
# PUM1 PUF domain R1-RQQ = PUM1 PUF domain R1-RQQ (Homo sapiens, UniProt Q14671 828-1176, S863R;R864Q)
# Summary of the method: as §1
# PUM1 PUF domain R1-RNS = PUM1 PUF domain R1-RNS (Homo sapiens, UniProt Q14671 828-1176, S863R;R864N;Q867S)
# Summary of the method: as §1
# PUM1 PUF domain R1-YAR = PUM1 PUF domain R1-YAR (Homo sapiens, UniProt Q14671 828-1176, S863Y;R864A;Q867R)
# Summary of the method: as §1
# PUM1 PUF domain R1-TFE = PUM1 PUF domain R1-TFE (Homo sapiens, UniProt Q14671 828-1176, S863T;R864F;Q867E)
# Summary of the method: as §1
# PUM1 PUF domain R4-HNI = PUM1 PUF domain R4-HNI (Homo sapiens, UniProt Q14671 828-1176, N971H;H972N;Q975I)
# Summary of the method: as §1
# PUM1 PUF domain R3-IFE = PUM1 PUF domain R3-IFE (Homo sapiens, UniProt Q14671 828-1176, C935I;R936F;Q939E)
# Summary of the method: as §1
# Chain of PUM1 PUF domain R5-TKR (Q14671 828-1176 C1007T/R1008K/Q1011R): as the sequence (Q14671 828-1176 C1007K/R1008A/Q1011D) above, with K180T, A181K, D184R counted along it
sequence,measurement,setting,value
GGCUAGAACUAGUGGAUCCCCCGGCGCCCGGCGGCUCGAGCCCGGGUAAGUGUCAAUAGUCUGCAUGCCGCCGGGCGCCAUGCCUGCAGGUCGACUCUAGAAAACAUG,binding signal,PUM1 PUF domain R5-TKR,6.59 log2 enrichment (interaction score)
same,binding signal,PUM1 PUF domain R5-KAD,2.78 log2 enrichment (interaction score)
same,binding signal,PUM1 PUF domain R5-DLR,4.71 log2 enrichment (interaction score)
GGCUAGAACUAGUGGAUCCCCCGGCGCCCGGCGGCUCGAGCCCGGGUAAGUGUAAAUAGUCUGCAUGCCGCCGGGCGCCAUGCCUGCAGGUCGACUCUAGAAAACAUG,binding signal,PUM1 PUF domain R3-GRV,2.81 log2 enrichment (interaction score)
same,binding signal,PUM1 PUF domain R8-GWQ,2.82 log2 enrichment (interaction score)
same,binding signal,PUM1 PUF domain R4-SCS,2.13 log2 enrichment (interaction score)
same,binding signal,PUM1 PUF domain R5-MRE,1.14 log2 enrichment (interaction score)
same,binding signal,PUM1 PUF domain R3-ARP,4.92 log2 enrichment (interaction score)
same,binding signal,PUM1 PUF domain R6-AFS,1.74 log2 enrichment (interaction score)
same,binding signal,PUM1 PUF domain R4-TRQ,4.68 log2 enrichment (interaction score)
same,binding signal,PUM1 PUF domain R4-EYD,2.77 log2 enrichment (interaction score)
same,binding signal,PUM1 PUF domain R3-PWF,3.15 log2 enrichment (interaction score)
GGCUAGAACUAGUGGAUCCCCCGGCGCCCGGCGGCUCGAGCCCGGGUAAGUGUGAAUAGUCUGCAUGCCGCCGGGCGCCAUGCCUGCAGGUCGACUCUAGAAAACAUG,binding signal,PUM1 PUF domain R5-MRE,2.77 log2 enrichment (interaction score)
GGCUAGAACUAGUGGAUCCCCCGGCGCCCGGCGGCUCGAGCCCGGGUAAGUGUAAAUCGUCUGCAUGCCGCCGGGCGCCAUGCCUGCAGGUCGACUCUAGAAAACAUG,binding signal,PUM1 PUF domain R1-RQQ,3.45 log2 enrichment (interaction score)
same,binding signal,PUM1 PUF domain R1-RNS,2.4 log2 enrichment (interaction score)
same,binding signal,PUM1 PUF domain R1-YAR,6.19 log2 enrichment (interaction score)
GGCUAGAACUAGUGGAUCCCCCGGCGCCCGGCGGCUCGAGCCCGGGUAAGUGUAAAUGGUCUGCAUGCCGCCGGGCGCCAUGCCUGCAGGUCGACUCUAGAAAACAUG,binding signal,PUM1 PUF domain R1-TFE,6.33 log2 enrichment (interaction score)
same,binding signal,PUM1 PUF domain R1-RNS,0.7 log2 enrichment (interaction score)
GGCUAGAACUAGUGGAUCCCCCGGCGCCCGGCGGCUCGAGCCCGGGUAAGUGUAUAUAGUCUGCAUGCCGCCGGGCGCCAUGCCUGCAGGUCGACUCUAGAAAACAUG,binding signal,PUM1 PUF domain R4-SCS,1.72 log2 enrichment (interaction score)
same,binding signal,PUM1 PUF domain R4-HNI,4.84 log2 enrichment (interaction score)
GGCUAGAACUAGUGGAUCCCCCGGCGCCCGGCGGCUCGAGCCCGGGUAAGUGUAAGUAGUCUGCAUGCCGCCGGGCGCCAUGCCUGCAGGUCGACUCUAGAAAACAUG,binding signal,PUM1 PUF domain R3-ARP,1.52 log2 enrichment (interaction score)
same,binding signal,PUM1 PUF domain R3-IFE,5.39 log2 enrichment (interaction score)
